# Measured values as given in PubChem BioAssay AID624483 (NMMLSC, 2012).
# Where “and” joins values, the source holds several entries; their conditions need not be identical. Equal values may be shown once. The campaign covered roughly 360,000 compounds. About 11,000 (3.1%) were called active. Roughly 2% stayed inconclusive and do not appear here. Cut-off read from the data, not from the text of the source: active = fluorescence intensity above about 16000; inconclusive = no clear call, values can overlap the other calls; inactive = below that. The full list was thinned out, with actives kept by preference. The source holds several records for some structures; these can differ, active in one and inactive in another.
# Test: counter-screen for toxin protease inhibitors: compound fluorescence, primary screen, artefact control for toxin protease inhibitor project, biochemical, multiplex microsphere, HTS (AID 624483)
# Conditions: compound autofluorescence counterscreen, microsphere flow cytometry; stronger effect = higher value
row,SMILES,fluorescence intensity
1,C=CCn1c(=O)n(C)c2c(=O)n(C)c(=O)n(C)c21,3000 (inactive)
2,COc1cc(OC)cc(-c2nc3nc(C)c(CCC(=O)NCc4ccco4)c(C)n3n2)c1,21000 (active)
3,CCCCNC(=O)OC1CC2CC1[C@H]1CCCCN1C2=O (some centres undefined),5740 (inactive)
4,O=C(C1CC(=O)N(C2CCCCC2)C1)N1CCN(c2ccccc2)CC1 (centres undefined),5000 (inactive)
5,Cn1c(=O)c2c(nc(SCCNS(=O)(=O)c3ccccc3)n2C)n(C)c1=O,10500 (inactive)
6,C#CCOc1ccccc1/C=C1/C(=O)ON=C1C,4290 (inactive)
7,Cc1ccc(S(=O)(=O)/N=S(\C)C(C)C)cc1 (centres undefined),2730 (inactive)
8,O=C(NCc1ccc(F)cc1F)[C@@H]1CCCN1C(=O)[C@@H]1CCCN1C(=O)c1cccc(Cl)c1,6340 (inactive)
9,Cc1cccc(Nc2ccccc2C(=O)NCc2ccco2)c1C,3190 (inactive)
10,CCOc1ccc(NC(=O)N(CC(C)C)CC(C)C)cc1,20300 (active)
11,CN(Cc1ccc(C(F)(F)F)cc1)C(=O)[C@H]1O[C@@H](n2cnc3c(N)ncnc32)[C@H](O)[C@@H]1O,4210 (inactive)
12,CCOC(=O)N1CCN(c2c(NCCCN3CCCC(C)C3)c(=O)c2=O)CC1 (centres undefined),4370 (inactive)
13,O=C1CCCC2=C1C(c1cccs1)CC(=O)N2c1ccc(F)cc1 (centres undefined),3220 (inactive)
14,O=C(Nc1c(-c2ccccc2)nc2c(Br)cc(Br)cn12)c1ccco1,3100 (inactive)
15,C=CCSc1nnc(Cn2c(=O)sc3ccccc32)n1C,5480 (inactive)
16,COc1ccc(C(=O)N/N=C2\CCS(=O)(=O)c3ccc(F)cc32)cc1OC,4530 (inactive)
17,CN(C)C(=O)c1cccc(-c2cnc3c(NC=O)cc(-c4ccc(C(=O)N5CCOCC5)cc4)cn23)c1,3080 (inactive)
18,CC(=O)N/N=C(\C)c1ccc(Br)cc1Br,4300 (inactive)
19,CCOc1ccc(C(=O)Nc2ccc(S(=O)(=O)Nc3cc(C)on3)cc2)cc1,3660 (inactive)
20,COc1cc(NC(=O)c2ccccc2)c(OC)cc1NC(=O)Cc1ccccc1,4090 (inactive)
21,CCCCOc1ccc(NC(=O)CSCC(=O)OCC)cc1,21000 (active)
22,OC(c1ccc(F)cc1)c1ncc(-c2cccc(C(F)(F)F)c2)[nH]1 (centres undefined),2920 (inactive)
23,CC(C)(C)CC(=O)Nc1nc(C(N)Cc2ccc(C(F)(F)F)cc2)cs1 (centres undefined),2950 (inactive)
24,CCOC(=O)C1=C(COC(=O)[C@H](C)NS(=O)(=O)c2ccccc2F)NC(=O)NC1C (some centres undefined),3650 (inactive)

row,SMILES,fluorescence intensity
1,COC(=O)Cc1nc2c(N)nc(N)nc2[nH]c1=O,4130 (inactive)
2,O=C1NC[C@H](CCCCN2C[C@H](Cc3ccccc3)N(Cc3ccccc3)C(=O)C2=O)N(CCc2ccc(O)cc2)C1=O,4050 (inactive)
3,COc1ccc(-n2c(=O)[nH]c3cc(C(=O)NCCc4ccc(OC)c(OC)c4)ccc3c2=O)c(OC)c1,3790 (inactive)
4,C=CCn1c(SCc2ccc(Cl)c(Cl)c2)nnc1C(CO)NC(=O)c1ccc(OC)cc1 (centres undefined),2760 (inactive)
5,CCN1C(=O)[C@@H]2[C@@H]3CN(S(=O)(=O)c4ccccc4C)[C@@H](c4ccc(Cl)cc4)[C@@H]3C(=O)C[C@@H]2C1=O,5460 (inactive)
6,CCOC(=O)CSc1ccccn1,2150 (inactive)
7,O=C(NCc1ccccc1Cl)C1CCCO1 (centres undefined),4090 (inactive)
8,CCOC(=O)Cn1c2c(c(-c3ccccc3OC)cc1=O)CCCC2,23500 (active)
9,COc1ccc(S(=O)(=O)N2CCC(C(=O)N3CCOCC3)CC2)cc1OC,8730 (inactive)
10,CCOC(=O)c1cc(NC(=O)c2cccnc2)ccn1,3490 (inactive)
11,CCCCc1ccc(S(=O)(=O)NC(=O)C2(C)CCN2C(=O)c2c(C)noc2C)cc1 (centres undefined),2860 (inactive)
12,O=C(OCc1nc2ccccc2[nH]1)C1CCCCC1,2190 (inactive)
13,CN1OC[C@@H]2CN(S(=O)(=O)c3cccc4ccccc34)[C@H](c3ccc(N4CCCCC4)cc3)C[C@@H]21,25600 (active)
14,C=C(C)Cn1c(N2CCN(CC)CC2)nc2c1c(=O)[nH]c(=O)n2C,4600 (inactive)
15,COc1cc(/C=C(/NC(=O)c2ccccc2)C(=O)Nc2cccc(O)c2)c([N+](=O)[O-])cc1OC,11300 (inactive)
16,CC(C)c1cccc(-c2csc(C(O)c3ccccc3)n2)c1 (centres undefined),3800 (inactive)
17,CSc1ccccc1C(=O)Nc1cccc(C(C)=O)c1,26700 (active)
18,CCOC(=O)c1cc(NC(=O)c2cccnc2)cc(C(=O)OCC)c1,24800 (active)
19,COc1cc(F)ccc1-c1cc(C(=O)NCC2CCCCC2)[nH]n1,3000 (inactive)
20,O=c1cc(C(F)(F)F)[nH]c(=O)n1C1CCCCC1,24200 (active)
21,Oc1ccc2nc(Cc3ccccc3)[nH]c2c1,4090 (inactive)
22,C=CCn1c(SCn2nnc3ccccc3c2=O)nnc1-c1ccc(Cl)cc1,15200 (inactive)
23,O=S1(=O)CC(N2CCN(CCO)CC2)CN1C1CCCC1 (centres undefined),5290 (inactive)
24,Nc1nnc(SCn2nnc3ccccc3c2=O)s1,4300 (inactive)

row,SMILES,fluorescence intensity
1,C(=C\c1ccccc1)/CSc1nnc(-c2cccnc2)n1Cc1ccco1,23400 (active)
2,Cc1ccc(S(=O)(=O)N(CC(O)CN2CCCCC2)c2cccc([N+](=O)[O-])c2)cc1 (centres undefined),3000 (inactive)
3,CCOC(=O)C1(CCOC)CCN(Cc2ccc(C(=O)OC)cc2)CC1,4510 (inactive)
4,Cc1ccc(S(=O)(=O)N2CCN(C(=O)Cc3sc(C)nc3-c3ccc(F)cc3)CC2)c(C)c1,5210 (inactive)
5,COc1ccc(C(c2nnnn2C2CCCC2)N2CCN(C/C=C/c3ccccc3)CC2)cc1 (centres undefined),5910 (inactive)
6,CCOC(=O)c1cc(C)sc1NC(=O)C1CCC1,20200 (active)
7,COC(=O)[C@H](CC(C)C)NC(=O)N1CCCCC1C (some centres undefined),6670 (inactive)
8,COc1ccccc1NC(=O)CSc1nc2sc3c(c2c(=O)n1-c1ccccc1)CCN(C)C3,7290 (inactive)
9,COc1ccc(-c2cnc3c(c2)C(=O)N([C@H](C)CO)C[C@@H](C)[C@H](CN(C)Cc2ccccc2)O3)cc1,3700 (inactive)
10,CCc1nc2c(OCCOc3ccc(F)cc3)cccn2c1N(C)C(=O)c1ccccc1F,3010 (inactive)
11,O=C(Nc1nnc(Cc2ccccc2)s1)c1cnccn1,3990 (inactive)
12,CC1(C)CC(=O)C=C(NC2CC(C)(C)NC(C)(C)C2)C1,11500 (inactive)
13,CC12CCC(C(=O)N(CCC#N)CCC#N)(CC1=O)C2(C)C (centres undefined),20400 (active)
14,COC(=O)C1=C(N)Oc2c(oc(CO)cc2=O)C1c1c(F)cccc1Cl (centres undefined),3610 (inactive)
15,Cc1cc(S(=O)(=O)NCC(C)C)ccc1OCC(=O)NC1CC1,5980 (inactive)
16,Cc1ccc(S(=O)(=O)N(CC(=O)N2CCc3ccccc3C2)c2cccc(Cl)c2)cc1,2460 (inactive)
17,CC(C)CC(=O)Nc1nnc(S(=O)(=O)N(C)c2ccc(Cl)cc2)s1,4020 (inactive)
18,COc1cccc(OCCOc2cccc(/C=N/n3cnnc3)c2)c1,23900 (active)
19,COC(=O)CCSc1nccn1Cc1ccccc1,20500 (active)
20,O=C(Nc1ccc(Cl)cc1)c1cc2nc(C3CC3)cc(C(F)(F)F)n2n1,11300 (inactive)
21,c1ccc2c(c1)C(=NC1CCCCC1)NC2=NC1CCCCC1,8360 (inactive)
22,Cc1[nH]c2ccccc2c1C(=O)CN1CCCC(C)C1 (centres undefined),3780 (inactive)
23,Cn1c(NC(=O)c2ccco2)c(-c2ccccc2Cl)c(=O)c2ccccc21,5600 (inactive)
24,Nc1c(-c2ccccc2)nnn1Cc1ccccc1,5560 (inactive)

row,SMILES,fluorescence intensity
1,CCc1nc2c(OCCC3CCCCC3)cccn2c1N(C)C(=O)c1ccco1,3130 (inactive)
2,COc1ccc(C(N)c2csc(NC(=O)Nc3cccc(C(F)(F)F)c3)n2)cc1 (centres undefined),3490 (inactive)
3,Cc1ccccc1CN1C(=O)c2ccccc2Sc2ccc(C(=O)NCCCN3CCOCC3)cc21,4180 (inactive)
4,COCCCn1c(Cc2csc(Nc3cccc(Cl)c3)n2)nnc1SCC(=O)OC1CCCCC1,3010 (inactive)
5,COc1ccc(Cn2c(=O)oc3ccccc32)cc1,2890 (inactive)
6,CCn1c(C)nc2cc(C(=O)NNS(=O)(=O)c3ccc(C)cc3C)ccc21,22500 (active)
7,CC1(Cc2cccc(C#N)c2)C(=O)Nc2ccc(-c3cccc(C(F)(F)F)c3)cc21 (centres undefined),2910 (inactive)
8,CCNC(=O)C1(C)CCCN(C(=O)c2ccc3ccccc3n2)C1 (centres undefined),2790 (inactive)
9,COC(=O)C1[C@H]2SC(C)(C)C(C(=O)OC)N2C(=O)N1Cc1nc2ccccc2s1 (some centres undefined),3920 (inactive)
10,Cc1ccc(C(=O)C[n+]2cc(-c3ccccc3)n3c2CCCCC3)cc1,25100 (active) and 2670 (inactive)
11,COc1ccccc1C(=O)NC(=S)Nc1ccccc1N1CCCCC1,5870 (inactive)
12,CCOC(=O)N1CCN(C(=O)COc2ccc3oc4c(c3c2)CCCC4)CC1,4590 (inactive)
13,CCOC(=O)C1=C(C)NC(C)=C(C(=O)OCC)C1C1=COCCO1,5040 (inactive)
14,c1ccc2c(CNn3cnnc3)cccc2c1,2660 (inactive)
15,CC1(C(=O)NCc2ccc3c(c2)OCO3)CCN1CCc1ccccc1 (centres undefined),3940 (inactive)
16,COCCCNC(=O)c1ccc(-c2c(C)noc2C)c2ccoc12,3520 (inactive)
17,Cc1cc(C)n2nc(SCC(=O)NC(=O)NCc3ccco3)nc2n1,3150 (inactive)
18,O=C(Nc1cccc2cccnc12)c1ccc2sc([C@H]3C[C@H](O)[C@@H](CO)O3)nc2c1,3070 (inactive)
19,COc1cc(CO)c(C2(CO)CCCC2)cc1OC,2910 (inactive)
20,O=C(NCCC(=O)N1O[C@@H]2C=C[C@H]1C2)OCC1c2ccccc2-c2ccccc21,3360 (inactive)
21,CCCCn1c(O)c(C(CC)=NCc2ccco2)c(=O)[nH]c1=O,22200 (active)
22,COc1ncnc2sc3c(c12)CCCC3,23600 (active)
